Experimental findings from PubChem BioAssay (Tox21) are described below.

Structures are written as SMILES. Results filed as inconclusive are left out. Active and inactive are the calls of the source. The call rests on the fitted dose curve; in most records, active means well fitted cell-killing curve with a large enough effect in the repeat runs; inconclusive means weak or mixed curves, or effect the other way; inactive means no such curve, though single readings can be large or run the other way.
On the % scale 0 is the no-effect control and ±100 the full control effect; potency means the concentration at half of the fitted maximal effect.

A short description of the experiment: qHTS assay for identifying genotoxic compounds that show differential cytotoxicity against isogenic chicken DT40 cell lines with known DNA damage response pathways - Rev3 mutant cell line (AID 743014). Further: nearly all actives have a fitted effect of over 55% in size. Conditions: chicken DT40 Rev3-/- viability, CellTiter-Glo, 40 h; series mostly up to 68.4 µM; activity, negative = cytotoxicity: at the top concentration. The source says:
National Center for Advancing Translational Sciences [NCATS]
NIH Chemical Genomics Center [NCGC]
U.S. Environmental Protection Agency [EPA]
National Institutes of Environmental Health Sciences [NIEHS]
National Toxicology Program [NTP]
U.S. Food and Drug Administration [FDA]
DNA repair pathways play a critical role in cellular homeostasis by repairing DNA damage induced by endogenous processes and xenobiotics. Isogenic chicken DT40 cell lines deficient in different DNA repair pathways can be used to identify genotoxic compounds and aid in characterizing the nature of the DNA damage induced. Two DNA repair-deficient cell lines with disrupted genes, Rad54/Ku70 or Rev3, were used to screen the Tox21 10K compound library. Possible genotoxicity was based on the presence of a significant increase in cytotoxicity in one or more of the DNA repair-deficient cell lines compared to that observed in the parental DNA repair-proficient cell line. CellTiter Glo viability assay (Promega, Madison, WI) was used to measure cell viability in these cells after compound treatment. This assay includes the data from the Rev3 mutant cell line.
Tox21 Assay Protocol Summary:
300 DT40 mutant cells in 5 uL/well were dispensed into white, solid-bottom 1536-well plates using a Multidrop Combi (ThermoFisher Scientific, Waltham, MA) dispenser. After the assay plates were incubated at 37 C/5% CO2 for approximately 0.5 hour, 23 nL of compounds dissolved in DMSO, positive controls or DMSO only was transferred into the assay plate by a pintool work station (Kalypsys, San Diego, CA). The assay plates were incubated at 37 C/5% CO2 for 40 hours. After 5 uL per well of CellTiter-Glo reagent was added into each well of the assay plates, the plates were incubated for 30 min at room temperature and the luminescence intensity of the plates was measured using a ViewLux (PerkinElmer, Shelton, CT) plate reader.
A general note: qHTS replaces the single test concentration by a dilution series.
`O=C(NCCCN1CCOCC1)c1ccc(Cl)cc1`: the “activity, negative = cytotoxicity” value was -3.94% (inactive).

Turning to `Cc1oc(C)c(C(=O)Nc2ccccc2)c1C`, the Potency is 10.9 µM (active).

Consider `ON(Cc1ccccc1)Cc1ccccc1`, for which the “activity, negative = cytotoxicity” value was -10.3% (inactive).

In the case of `C[C@]12CCC(=O)C=C1C=C[C@@H]1[C@@H]2CC[C@@]2(C)[C@H]1CC[C@@]21CCC(=O)O1`, the Potency was 23.7 µM (active).

Consider `Cc1ccccc1N1C(=O)c2cc(S(N)(=O)=O)c(Cl)cc2NC1C` (stereo not given), for which the “activity, negative = cytotoxicity” value was -5.95% (inactive).

Consider `CC(C)C(=O)O`, for which the “activity, negative = cytotoxicity” value was 12.4% (inactive).

Regarding `CCC(C)(C)C1CCC(O)CC1` (stereo not given), the “activity, negative = cytotoxicity” value was -17% (inactive).

With `COc1ccc(C(=O)c2cccc(O)c2)c(OC)c1`, the “activity, negative = cytotoxicity” value was -13.5% (inactive).

Regarding `CC(C)CCCC(=O)O`, the “activity, negative = cytotoxicity” value is -21.3% (inactive).

As for `COCCOC(=O)C1=C(C)NC(C)=C(C(=O)OC/C=C/c2ccccc2)C1c1cccc([N+](=O)[O-])c1` (stereo not given), the Potency was 11.9 µM (active).

As for `CNC(=S)NC`, the Potency is 43.3 µM (active).

Turning to `CO/N=C1\CN(c2nc3c(cc2F)c(=O)c(C(=O)O)cn3C2CC2)CC1CN` (stereo not given), the “activity, negative = cytotoxicity” value is -14.1% (inactive).

Turning to `COc1cc2[nH]c(=O)[nH]c(=O)c2cc1OC`, the “activity, negative = cytotoxicity” value is -3.09% [at 31.4 µM] (inactive).

As for `O=C(/C=C/c1ccccc1)OCCCc1ccccc1`, the “activity, negative = cytotoxicity” value is 5.81% (inactive).

`CCOC(=O)c1ccccc1OC`: the “activity, negative = cytotoxicity” value is 3.54% (inactive).

Consider `Oc1cc(O)c(Cl)cc1Cl`, for which the “activity, negative = cytotoxicity” value is -7.94% [at 95 µM] (inactive).

As to `CCCCCCCCCCCC[N+](C)(C)CC(=O)[O-]`, the Potency was 27.3 µM (active).

For `Nc1ccc(Cl)cc1[N+](=O)[O-]`, the “activity, negative = cytotoxicity” value is 7.41% (inactive).

On to `Fc1c(F)c(F)c(Br)c(F)c1F`, for which the “activity, negative = cytotoxicity” value was -4.93% (inactive).

For `C=C(C)C(=O)OCCOC(=O)CC(C)=O`, the “activity, negative = cytotoxicity” value was -20% (inactive).

In the case of `COc1cc2c(N3CCN(C(=O)Nc4ccc(OC(C)C)cc4)CC3)ncnc2cc1OCCCN1CCCCC1`, the Potency was 7.5 µM (active).

`C[N+](C)(C)CCOC(N)=O`: the “activity, negative = cytotoxicity” value was -0.0156% (inactive).

For `CN1CCCN=C1/C=C/c1cccs1`, the “activity, negative = cytotoxicity” value is 1.72% (inactive).

`Nc1nccs1`: the “activity, negative = cytotoxicity” value is 3.59% (inactive).

For `COc1cc2c(cc1OC)-c1cc(=Nc3c(C)cc(C)cc3C)n(C)c(=O)n1CC2`, the Potency is 4.22 µM (active).

Turning to `O=C(O)c1cccnc1C(=O)O`, the “activity, negative = cytotoxicity” value is -12.9% (inactive).

Regarding `C=CC(=C)CCCC(C)(C)OC(C)=O`, the “activity, negative = cytotoxicity” value was -5.02% (inactive).

As for `NC(=O)N(O)[C@@H]1COc2cc(OCc3ccccc3)ccc21`, the Potency is 68.6 µM (active).

Regarding `Cc1nc2ccccc2s1`, the “activity, negative = cytotoxicity” value is 3.59% [at 95 µM] (inactive).

Regarding `C=CC(C)(O)CCCC(C)CCCC(C)CCCC(C)C` (stereo not given), the “activity, negative = cytotoxicity” value is -19.7% (inactive).

As for `CCCCCCOC(=O)C(C)C`, the “activity, negative = cytotoxicity” value is -13.4% (inactive).

Turning to `O=C(C(=O)c1ccccc1)c1ccccc1`, the “activity, negative = cytotoxicity” value was -10.4% (inactive).

Take `CCOc1cc(N)c(Cl)cc1C(=O)NCC1CN(Cc2ccc(F)cc2)CCO1` (stereo not given): the Potency was 11.9 µM (active).

On to `CN1CCN(c2c(F)cc3c(=O)c(C(=O)O)cn4c3c2OCN4C)CC1`, for which the “activity, negative = cytotoxicity” value was 1.38% (inactive).

`CCCCC(CC)COC(=O)COc1ccc(Cl)cc1C` (stereo not given): the Potency was 68.6 µM (active).

On to `CCCCN(CCCC)CCCOC(=O)c1ccc(N)cc1`, for which the Potency was 2.27 µM (active).

As to `O=C(N/N=C/c1ccc([N+](=O)[O-])o1)c1ccc(O)cc1`, the Potency is 4.03 µM (active).

On to `CCCCCCCCCCCCCCCCBr`, for which the “activity, negative = cytotoxicity” value is -1.17% [at 31.4 µM] (inactive).

As for `CCCc1c(OCCCOc2ccc(OCC(=O)O)cc2)ccc(C(C)=O)c1O`, the “activity, negative = cytotoxicity” value is -16.3% (inactive).

As for `O=c1[nH]c2ccc(S(=O)CCN3CCC(Cc4ccc(F)cc4)CC3)cc2o1` (stereo not given), the Potency was 4.33 µM (active).
